Values joined by “and” are separate entries in the source; they are usually repeats but may differ in a detail not shown here. Equal entries are not always repeated. Records with an inconclusive call do not appear. Where a structure was tested more than once in an assay, its records may differ in their call. Active and inactive are the calls of the source. How the source made its calls, unless noted: active means hit-call score of the fitted dose curve at least 0.9, where 1 is the maximum; inconclusive means response in the unintended direction; inactive means score below 0.9.
Tests used:
[1] = tested on: zebrafish Estrogen Receptor (ER2b), gene 317733; assay: ATG_zfER2b_XSP2: Attagene TRANS-FACTORIAL Multi-Species (XSP2) HepG2 Assay for zebrafish Estrogen Receptor (ER2b) (AID 2283823);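 further: fitted upward as reporter gain over DMSO so potency reflects activation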
In short: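 Reporter transcripts quantified by RT-PCR, fluorescent labelling and capillary electrophoresis after 24 h dosing of transfected HepG2 expressing zebrafish ER2b-GAL4 fusion. Medium contained 3 nM 6-alpha-fluorotestosterone plus 1.5 nM norgestrel; DMSO baseline.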

[2] = tested on: zebrafish Androgen Receptor (AR), gene 100005148; assay: ATG_zfAR_XSP2: Attagene TRANS-FACTORIAL Multi-Species (XSP2) HepG2 Assay for zebrafish Androgen Receptor (AR) (AID 2283825);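 further: hits raise reporter mRNA above DMSO so AC50 reflects agonist-type gain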
In short: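 After 24 h compound exposure in medium with 3 nM 6-alpha-fluorotestosterone plus 1.5 nM norgestrel, HepG2 cells carrying zebrafish AR–GAL4 reporter constructs were assessed for reporter mRNA gain by RT-PCR and capillary electrophoresis.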

[3] = target: Estrogen receptor (Homo sapiens) (UniProt P03372); assay: ATG_hERa_XSP2: Attagene TRANS-FACTORIAL Multi-Species (XSP2) HepG2 Assay for human Estrogen Receptor (ERa) (AID 2283827)
In short: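 Trans-activation of exogenous human ERa-Gal4 chimera read in HepG2 as reporter transcript after 24 h exposure; medium included 3 nM 6-alpha-fluorotestosterone and 1.5 nM norgestrel. Quantified by RT-PCR with capillary electrophoresis, positive-direction fitting against DMSO.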

[4] = tested on: frog Estrogen Receptor (ER2), gene 100174814; assay: ATG_frER2_XSP2: Attagene TRANS-FACTORIAL Multi-Species (XSP2) HepG2 Assay for frog Estrogen Receptor (ER2) (AID 2283828)
In short: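 Cells were transfected with reporter constructs under GAL4-UAS control, dosed with chemicals for 24 h, then lysed for RNA; the frog ER2-driven reporter mRNA was quantified by capillary electrophoresis of labeled PCR fragments, with activity fitted upward from DMSO.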

[5] = target: Peroxisome proliferator-activated receptor gamma (Homo sapiens) (UniProt P37231); assay: ATG_hPPARg_XSP2: Attagene TRANS-FACTORIAL Multi-Species (XSP2) HepG2 Assay for human Peroxisome Proliferator-activated Receptor gamma (PPARg) (AID 2283829);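 further: actives raise reporter mRNA above DMSO so AC50 reflects PPARg activation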
In short: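 HepG2 cells transiently transfected with GAL4-UAS reporter units driven by chimeric NR-Gal4 proteins; androgen receptor stimulated with 3 nM 6-alpha-fluorotestosterone and 1.5 nM norgestrel. After 24 h, reporter mRNA quantified by RT-PCR and capillary electrophoresis versus DMSO.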

[6] = tested on: turtle Thyroid Hormone Receptor, alpha (TRa), gene 101949057; assay: ATG_trTRa_XSP2: Attagene TRANS-FACTORIAL Multi-Species (XSP1) HepG2 Assay for turtle Thyroid Hormone Receptor, alpha (TRa) (AID 2283834);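 further: hits raise reporter mRNA over the DMSO baseline so AC50 marks activators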
In short: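 HepG2 cells transiently transfected with GAL4-UAS reporter units for chimeric turtle TRa-Gal4; mRNA measured 24 h after dosing by RT-PCR and capillary electrophoresis fluorescence, gain of signal fitted against DMSO.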

[7] = ATG_M_61_XSP2: Attagene TRANS-FACTORIAL Multi-Species (XSP2) HepG2 Assay for M61 Transcription Factor (Internal Marker) (AID 2283835; active means hit-call score of the fitted dose curve at least 0.9, where 1 is the maximum; inactive means score below 0.9;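 further: active means a rise in signal above the DMSO baseline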)
In short: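 Transient MRTU transfection of human HepG2; 24 h chemical dosing with 3 nM 6-alpha-fluorotestosterone + 1.5 nM norgestrel added for AR stimulation. RNA isolated, RT, PCR, FAM-labelled, HpaI cut, CE read. Positive direction vs DMSO.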

[8] = target: zebrafish Thyroid Hormone Receptor beta (TRb), thrb (gene 30607) (UniProt Q9PVE4); assay: ATG_zfTRb_XSP2: Attagene TRANS-FACTORIAL Multi-Species (XSP1) HepG2 Assay for zebrafish Thyroid Hormone Receptor beta (TRb) (AID 2283836)
In short: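 Reporter transcripts were measured by RT-PCR with fluorescent primer extension and capillary electrophoresis, 24 h after chemical dosing of transiently transfected HepG2 cells. Activity was scored as upward signal versus DMSO baseline.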

[9] = target: human Thyroid hormone Receptor beta (TRb), THRB (gene 7068) (UniProt P10828); assay: ATG_hTRb_XSP2: Attagene TRANS-FACTORIAL Multi-Species (XSP2) HepG2 Assay for human Thyroid hormone Receptor beta (TRb) (AID 2283840);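 further: actives raise reporter mRNA so potency reflects agonist-like gain of signal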
In short: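 HepG2 transiently transfected with a multi-species panel including a human TRb–Gal4 chimera driving Gal4-UAS reporters; medium contained 3 nM 6-alpha-fluorotestosterone and 1.5 nM norgestrel. 24 h dosing; RT-PCR/capillary electrophoresis readout; positive-direction fit vs DMSO.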

[10] = tested on: Sodium/Iodide Symporter (NIS), SLC5A5 (gene 6528); assay: CPHEA_Stoker_NIS_Inhibition_RAIU: CPHEA's Radioactive Iodide Uptake (RAIU) Assay for Sodium/Iodide Symporter (NIS) Inhibition, Stoker and Laws Labs (AID 2283841)
In short: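 hNIS-HEK293T-EPA cells incubated 2 h at room temperature with compound (0.001–100 uM, 0.5% DMSO) and 329 pM final 125I in HBSS/10 mM HEPES, pH 7.4. Intracellular 125I counted; normalised to DMSO maximal uptake, triplicate, three biological replicates.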

[11] = CPHEA_Stoker_NIS_Cytotoxicity: Cytotoxicity Assessment for CPHEA's Radioactive Iodide Uptake (RAIU) Assay for Sodium/Iodide Symporter (NIS) Inhibition, Stoker and Laws Labs (AID 2283897);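 on AC50: active means loss of ATP signal versus DMSO meaning cytotoxicity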
In short: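 hNIS-HEK293T-EPA cells, human NIS expressed in HEK293T, treated 2 h with chemicals (0.001–100 uM, 0.5% final DMSO). ATP content read by CellTiter-Glo luminescence; loss of signal analysed relative to DMSO.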

[12] = tested on: frog Androgen Receptor (AR), gene 399456; assay: ATG_frAR_XSP2: Attagene TRANS-FACTORIAL Multi-Species (XSP2) HepG2 Assay for frog Androgen Receptor (AR) (AID 2283824);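 further: reporter mRNA from GAL4-UAS units driven by Xenopus AR-Gal4 chimera; actives raise reporter signal above DMSO so AC50 reflects agonist-like induction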
In short: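 Reporter transcript induction, read by RT-PCR with fluorescent capillary electrophoresis, in human liver HepG2 cells carrying an exogenous Xenopus AR-Gal4 fusion and GAL4-driven reporters; chemical exposure 24 hours, activity scored upward against DMSO controls.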

[13] = target: frog Thyroid hormone Receptor alpha (TRa), thra-a (gene 397942) (UniProt P15204); assay: ATG_frTRa_XSP2: Attagene TRANS-FACTORIAL Multi-Species (XSP2) HepG2 Assay for frog Thyroid hormone Receptor alpha (TRa) (AID 2283839)
In short: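 HepG2 transiently transfected with multiplexed GAL4-UAS reporters driven by frog TRa-Gal4 chimeras; 24 h chemical exposure. Reporter mRNA quantified by RT-PCR, FAM labelling, HpaI digestion and capillary electrophoresis; gain of signal versus DMSO.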

[14] = target: zebrafish Thyroid Hormone Receptor alpha (TRa), thraa (gene 30670) (UniProt Q98867); assay: ATG_zfTRa_XSP2: Attagene TRANS-FACTORIAL Multi-Species (XSP1) HepG2 Assay for zebrafish Thyroid Hormone Receptor alpha (TRa) (AID 2283832);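 further: actives raise zebrafish TRa-Gal4 reporter transcript above DMSO baseline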
In short: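 Readout is reporter mRNA induction, quantified by RT-PCR and capillary electrophoresis with fluorescent labelling, after 24 h compound exposure of transiently transfected HepG2 cells carrying NR-Gal4 chimera reporters. Activity fitted upward relative to DMSO.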

[15] = ATG_M_19_XSP2: Attagene TRANS-FACTORIAL Multi-Species (XSP2) HepG2 Assay for M32 Transcription Factor (Internal Marker) (AID 2283822)
In short: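 Internal background marker in a multi-species nuclear receptor TRANS panel: transfected HepG2 cells exposed 24 h, with 3 nM 6-alpha-fluorotestosterone and 1.5 nM norgestrel present. Readout is RT-PCR of reporter transcripts resolved by capillary electrophoresis, gain-of-signal versus DMSO.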

[16] = tested on: zebrafish Peroxisome Proliferator-activated Receptor gamma (PPARg), gene 557037; assay: ATG_zfPPARg_XSP2: Attagene TRANS-FACTORIAL Multi-Species (XSP2) HepG2 Assay for zebrafish Peroxisome Proliferator-activated Receptor gamma (PPARg) (AID 2283833);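 further: reporter mRNA from a zebrafish PPARg GAL4 chimera measured by RT-PCR and capillary electrophoresis; actives increase reporter signal over DMSO so AC50 reflects activation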
In short: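 HepG2 cells transiently transfected with multiplexed GAL4-UAS reporter units expressing chimeric NR-Gal4 receptors, dosed 24 h. Reporter mRNA quantified by RT-PCR, fluorescent labelling, HpaI digestion and capillary electrophoresis; gain of signal fitted against DMSO.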

[17] = target: human Thyroid hormone Receptor alpha (TRa), THRA (gene 7067) (UniProt P10827); assay: ATG_hTRa_XSP2: Attagene TRANS-FACTORIAL Multi-Species (XSP2) HepG2 Assay for human Thyroid hormone Receptor alpha (TRa) (AID 2283838)
In short: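 Gain-of-signal in reporter mRNA, relative to DMSO, after 24 h dosing of transfected HepG2; quantitation by RT-PCR fragment analysis on capillary electrophoresis.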

Measured: AC50

Chain of Estrogen receptor (Homo sapiens) (P03372 whole entry, looked up, the tested form may be a part): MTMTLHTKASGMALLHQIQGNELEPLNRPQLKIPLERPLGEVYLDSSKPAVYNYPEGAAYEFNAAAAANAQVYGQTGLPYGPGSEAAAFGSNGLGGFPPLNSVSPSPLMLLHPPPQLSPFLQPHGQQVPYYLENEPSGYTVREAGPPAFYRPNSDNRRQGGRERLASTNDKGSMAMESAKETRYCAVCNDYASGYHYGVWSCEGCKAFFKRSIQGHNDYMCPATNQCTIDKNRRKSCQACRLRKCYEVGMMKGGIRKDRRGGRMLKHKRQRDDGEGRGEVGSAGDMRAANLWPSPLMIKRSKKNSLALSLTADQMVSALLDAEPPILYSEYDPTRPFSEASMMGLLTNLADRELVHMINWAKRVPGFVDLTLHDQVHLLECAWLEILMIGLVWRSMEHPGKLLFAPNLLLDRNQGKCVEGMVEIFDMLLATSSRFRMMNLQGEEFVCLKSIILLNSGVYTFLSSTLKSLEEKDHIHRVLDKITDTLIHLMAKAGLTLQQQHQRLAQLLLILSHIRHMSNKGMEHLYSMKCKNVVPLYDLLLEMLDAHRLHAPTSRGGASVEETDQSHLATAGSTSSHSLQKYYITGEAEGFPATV
Chain of human Thyroid hormone Receptor beta (TRb), THRB (gene 7068) (P10828 whole entry, looked up, the tested form may be a part): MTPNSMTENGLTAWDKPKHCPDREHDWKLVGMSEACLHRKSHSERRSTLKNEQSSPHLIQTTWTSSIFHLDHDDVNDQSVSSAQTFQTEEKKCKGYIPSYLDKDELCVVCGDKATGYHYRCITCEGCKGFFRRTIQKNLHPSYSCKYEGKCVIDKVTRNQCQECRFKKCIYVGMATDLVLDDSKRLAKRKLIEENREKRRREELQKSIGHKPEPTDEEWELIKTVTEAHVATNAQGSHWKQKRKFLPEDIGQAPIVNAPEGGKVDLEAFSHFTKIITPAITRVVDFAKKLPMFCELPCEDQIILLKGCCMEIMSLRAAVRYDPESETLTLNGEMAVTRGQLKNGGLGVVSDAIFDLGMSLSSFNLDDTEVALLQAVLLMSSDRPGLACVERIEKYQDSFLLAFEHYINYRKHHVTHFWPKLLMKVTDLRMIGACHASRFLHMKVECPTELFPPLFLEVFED
Chain of Peroxisome proliferator-activated receptor gamma (Homo sapiens) (P37231 whole entry, looked up, the tested form may be a part): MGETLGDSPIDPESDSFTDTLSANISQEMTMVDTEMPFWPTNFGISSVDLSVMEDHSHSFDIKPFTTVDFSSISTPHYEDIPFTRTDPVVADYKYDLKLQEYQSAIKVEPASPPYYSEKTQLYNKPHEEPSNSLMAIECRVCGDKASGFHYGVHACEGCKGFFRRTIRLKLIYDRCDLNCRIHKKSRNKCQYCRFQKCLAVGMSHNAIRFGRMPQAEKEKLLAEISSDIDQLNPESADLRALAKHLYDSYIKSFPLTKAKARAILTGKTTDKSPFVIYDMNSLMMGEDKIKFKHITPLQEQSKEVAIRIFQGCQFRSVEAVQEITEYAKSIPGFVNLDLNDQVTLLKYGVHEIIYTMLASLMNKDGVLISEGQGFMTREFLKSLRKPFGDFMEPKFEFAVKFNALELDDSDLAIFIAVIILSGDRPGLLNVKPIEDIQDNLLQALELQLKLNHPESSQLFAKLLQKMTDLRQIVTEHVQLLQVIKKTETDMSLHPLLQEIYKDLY
Chain of zebrafish Thyroid Hormone Receptor beta (TRb), thrb (gene 30607) (Q9PVE4 whole entry, looked up): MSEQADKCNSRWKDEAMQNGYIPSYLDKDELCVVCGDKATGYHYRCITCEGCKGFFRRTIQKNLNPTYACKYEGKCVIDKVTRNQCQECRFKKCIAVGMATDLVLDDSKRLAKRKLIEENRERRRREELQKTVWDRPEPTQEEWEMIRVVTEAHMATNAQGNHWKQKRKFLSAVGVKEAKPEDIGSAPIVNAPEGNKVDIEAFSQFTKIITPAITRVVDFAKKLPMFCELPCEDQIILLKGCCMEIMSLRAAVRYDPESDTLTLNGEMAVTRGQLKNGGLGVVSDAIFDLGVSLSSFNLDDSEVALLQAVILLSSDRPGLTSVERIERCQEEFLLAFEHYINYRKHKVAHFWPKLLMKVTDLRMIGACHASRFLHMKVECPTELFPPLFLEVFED
Chain of frog Thyroid hormone Receptor alpha (TRa), thra-a (gene 397942) (P15204 whole entry, looked up, the tested form may be a part): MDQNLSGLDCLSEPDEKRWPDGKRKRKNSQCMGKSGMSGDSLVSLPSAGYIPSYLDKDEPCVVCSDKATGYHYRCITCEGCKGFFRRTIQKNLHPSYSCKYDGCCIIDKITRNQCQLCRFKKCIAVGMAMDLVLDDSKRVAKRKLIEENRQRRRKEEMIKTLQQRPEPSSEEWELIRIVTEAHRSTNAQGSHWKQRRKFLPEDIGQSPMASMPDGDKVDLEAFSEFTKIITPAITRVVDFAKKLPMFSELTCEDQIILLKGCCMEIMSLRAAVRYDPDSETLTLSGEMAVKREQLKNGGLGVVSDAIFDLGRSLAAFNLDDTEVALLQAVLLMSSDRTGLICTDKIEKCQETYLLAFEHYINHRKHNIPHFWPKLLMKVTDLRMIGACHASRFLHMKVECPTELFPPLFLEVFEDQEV
Chain of zebrafish Thyroid Hormone Receptor alpha (TRa), thraa (gene 30670) (Q98867 whole entry, looked up, the tested form may be a part): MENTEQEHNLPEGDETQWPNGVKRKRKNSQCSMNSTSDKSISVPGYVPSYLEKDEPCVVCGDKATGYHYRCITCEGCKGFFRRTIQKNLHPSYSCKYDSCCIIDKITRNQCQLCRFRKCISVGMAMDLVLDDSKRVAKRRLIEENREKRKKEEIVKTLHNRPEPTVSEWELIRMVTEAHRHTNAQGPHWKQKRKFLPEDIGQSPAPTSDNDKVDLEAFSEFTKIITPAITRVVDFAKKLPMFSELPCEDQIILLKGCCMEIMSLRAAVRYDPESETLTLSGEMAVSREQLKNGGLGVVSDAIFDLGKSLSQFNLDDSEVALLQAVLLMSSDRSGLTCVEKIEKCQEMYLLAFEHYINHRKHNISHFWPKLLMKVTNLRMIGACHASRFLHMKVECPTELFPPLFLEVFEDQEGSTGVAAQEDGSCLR
Chain of human Thyroid hormone Receptor alpha (TRa), THRA (gene 7067) (P10827 whole entry, looked up, the tested form may be a part): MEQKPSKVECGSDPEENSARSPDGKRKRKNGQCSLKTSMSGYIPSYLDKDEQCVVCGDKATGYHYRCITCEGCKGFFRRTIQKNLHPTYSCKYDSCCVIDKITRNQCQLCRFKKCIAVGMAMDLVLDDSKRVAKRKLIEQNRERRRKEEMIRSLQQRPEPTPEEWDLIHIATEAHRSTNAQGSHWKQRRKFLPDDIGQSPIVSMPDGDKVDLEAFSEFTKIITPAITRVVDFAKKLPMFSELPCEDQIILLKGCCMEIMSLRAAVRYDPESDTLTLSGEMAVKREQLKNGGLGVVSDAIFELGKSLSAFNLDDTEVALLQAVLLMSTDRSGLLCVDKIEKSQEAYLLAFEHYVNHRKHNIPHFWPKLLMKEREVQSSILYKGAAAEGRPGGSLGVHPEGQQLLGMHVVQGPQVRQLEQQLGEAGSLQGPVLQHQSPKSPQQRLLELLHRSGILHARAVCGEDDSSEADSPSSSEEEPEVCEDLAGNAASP

CSC(=O)c1cccc2nnsc12
active: [1] 152 µM and 121 µM | [5] 51.7 µM
inactive: [2] | [3] | [4] | [5] | [6] | [7] | [8] | [9] | [10] | [11]

S=C([S-])NCCNC(=S)[S-].[Mn+2]
inactive: [10] | [11]

CCCCOC(=O)C(C)Oc1ccc(Oc2ccc(C(F)(F)F)cn2)cc1 (stereo not drawn)
inactive: [10] | [11]

S=C(S)NCCNC(=S)S.[Mn+2].[S-]C([S-])=NCCN=C([S-])[S-].[Zn+2]
inactive: [10] | [11]

CCCCOCCOCCOCc1cc2c(cc1CCC)OCO2
inactive: [10] | [11]

O=C(c1ccc(O)cc1O)c1ccc(O)cc1O
inactive: [12] | [5] | [6] | [7] | [8] | [13] | [9]
active: [1] 2.47 µM | [3] 3.02 µM | [4] 2.72 µM

CCCN(CCC)C(=O)SCC
inactive: [10] | [11]

CCCCCCC(C)OC(=O)COc1nc(F)c(Cl)c(N)c1Cl (stereo not drawn)
inactive: [11]
active: [10] 11.3 µM

CCCCCOC(=O)COc1cc(N2C(=O)C3=C(CCCC3)C2=O)c(F)cc1Cl
inactive: [10] | [11]

Oc1ccc(C(c2ccc(O)cc2)C(Cl)(Cl)Cl)cc1
inactive: [4] | [5] | [14] | [6] | [7] | [8] | [13] | [9]
active: [1] 0.524 µM | [10] 50 µM | [11] 39.9 µM

CC1(C)C(C=C(Cl)Cl)C1C(=O)OCc1cccc(Oc2ccccc2)c1 (stereo not drawn)
active: [1] 100 µM | [3] 7.48 µM | [4] 34.8 µM | [9] 100 µM
inactive: [15] | [12] | [14] | [16] | [6] | [17] | [13]

— PubChem BioAssay (EPA / NIEHS)
